Assay results from PMC7862700, “An all-to-all approach to the identification of sequence-specific readers for epigenetic DNA modifications on cytosine”.

What was measured:
Test in all cases: DAPPL (digital affinity profiling via proximity ligation, sequencing); 10 mM Tris-HCl pH 7.5, 50 mM NaCl, 1 mM DTT, 4% glycerol, room temperature, 30 min; GST-TFs on glutathione beads, 16-mer random dsDNA library, 0.1% formaldehyde crosslink after washing; high values mean tight binding
Conditions in all cases: protein: recombinant; tags: N-terminal GST; dsDNA, one strand shown
ERF = molecular target: T1, ERF (Homo sapiens, UniProt P50548 1-548)
T1 sequence: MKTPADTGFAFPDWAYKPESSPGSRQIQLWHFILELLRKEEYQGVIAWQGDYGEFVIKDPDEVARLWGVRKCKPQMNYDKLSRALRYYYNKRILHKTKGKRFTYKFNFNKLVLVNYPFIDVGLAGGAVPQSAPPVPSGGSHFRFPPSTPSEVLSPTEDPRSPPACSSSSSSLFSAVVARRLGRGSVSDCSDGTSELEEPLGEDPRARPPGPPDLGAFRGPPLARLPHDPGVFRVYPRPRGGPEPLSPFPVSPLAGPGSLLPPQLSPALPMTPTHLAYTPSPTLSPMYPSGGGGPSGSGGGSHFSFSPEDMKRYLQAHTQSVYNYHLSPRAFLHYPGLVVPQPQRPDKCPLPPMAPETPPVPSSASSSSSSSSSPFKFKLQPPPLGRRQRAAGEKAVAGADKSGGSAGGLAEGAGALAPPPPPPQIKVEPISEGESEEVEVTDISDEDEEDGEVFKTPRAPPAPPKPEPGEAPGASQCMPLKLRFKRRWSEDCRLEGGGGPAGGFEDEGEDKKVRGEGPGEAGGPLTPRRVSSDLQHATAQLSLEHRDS
Summary of the method: (§1)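 Sequencing on an Illumina NextSeq500 followed washing, crosslinking with 0.1% formaldehyde, proximity ligation (BsaI/T4 ligase, 1 h, 37 °C) and PCR amplification of pools that had been incubated for 30 min at room temperature with 200 nmole of a random double-stranded 16-mer DNA library in Tris/NaCl/DTT/glycerol buffer. Each pool held DNA-barcoded human transcription factors, expressed in yeast as GST fusions and captured on glutathione beads, plus a tag-only sample. Binding signal is a hexamer's read frequency for a factor divided by its frequency in the tag-only sample.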

ETV3L = molecular target: T2, ETV3L (Homo sapiens, UniProt Q6ZN32 1-361)
T2 sequence: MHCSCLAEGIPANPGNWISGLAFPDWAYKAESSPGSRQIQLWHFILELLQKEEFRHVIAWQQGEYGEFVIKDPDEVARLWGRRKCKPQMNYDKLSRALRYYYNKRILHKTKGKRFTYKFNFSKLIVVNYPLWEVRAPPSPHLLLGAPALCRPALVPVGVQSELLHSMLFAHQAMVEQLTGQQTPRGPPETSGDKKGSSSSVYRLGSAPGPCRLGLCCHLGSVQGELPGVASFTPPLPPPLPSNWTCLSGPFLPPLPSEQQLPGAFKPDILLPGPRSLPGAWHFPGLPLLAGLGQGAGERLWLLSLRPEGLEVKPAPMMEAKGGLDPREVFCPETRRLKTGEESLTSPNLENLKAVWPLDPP
Summary of the method: as §1

ETS2 = molecular target: T3, ETS2 (Homo sapiens, UniProt P15036 1-469)
T3 sequence: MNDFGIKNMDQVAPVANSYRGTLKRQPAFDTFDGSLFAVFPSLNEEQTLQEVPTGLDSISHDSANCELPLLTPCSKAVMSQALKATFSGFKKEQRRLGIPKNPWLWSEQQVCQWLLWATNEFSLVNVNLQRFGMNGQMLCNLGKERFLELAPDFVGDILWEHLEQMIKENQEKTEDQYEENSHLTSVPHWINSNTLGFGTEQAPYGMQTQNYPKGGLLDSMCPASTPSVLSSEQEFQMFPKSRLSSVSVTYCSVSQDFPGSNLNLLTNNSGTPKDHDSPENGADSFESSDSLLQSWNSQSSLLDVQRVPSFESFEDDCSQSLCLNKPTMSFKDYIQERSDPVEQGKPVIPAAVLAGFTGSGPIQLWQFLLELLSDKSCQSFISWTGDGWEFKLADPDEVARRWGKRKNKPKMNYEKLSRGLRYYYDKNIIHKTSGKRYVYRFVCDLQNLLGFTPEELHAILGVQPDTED
Summary of the method: as §1

SPDEF = molecular target: T4, SPDEF (Homo sapiens, UniProt O95238 1-335)
T4 sequence: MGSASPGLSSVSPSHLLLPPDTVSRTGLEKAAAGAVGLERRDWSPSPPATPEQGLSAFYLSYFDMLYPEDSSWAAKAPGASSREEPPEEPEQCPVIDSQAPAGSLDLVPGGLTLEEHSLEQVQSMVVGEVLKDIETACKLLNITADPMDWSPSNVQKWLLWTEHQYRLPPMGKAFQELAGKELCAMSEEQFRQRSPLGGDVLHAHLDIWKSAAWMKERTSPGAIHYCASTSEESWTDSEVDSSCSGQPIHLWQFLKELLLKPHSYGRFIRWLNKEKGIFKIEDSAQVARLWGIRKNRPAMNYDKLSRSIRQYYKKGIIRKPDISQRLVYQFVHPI
Summary of the method: as §1

ETV7 = molecular target: T5, ETV7 (Homo sapiens, UniProt Q9Y603 1-341)
T5 sequence: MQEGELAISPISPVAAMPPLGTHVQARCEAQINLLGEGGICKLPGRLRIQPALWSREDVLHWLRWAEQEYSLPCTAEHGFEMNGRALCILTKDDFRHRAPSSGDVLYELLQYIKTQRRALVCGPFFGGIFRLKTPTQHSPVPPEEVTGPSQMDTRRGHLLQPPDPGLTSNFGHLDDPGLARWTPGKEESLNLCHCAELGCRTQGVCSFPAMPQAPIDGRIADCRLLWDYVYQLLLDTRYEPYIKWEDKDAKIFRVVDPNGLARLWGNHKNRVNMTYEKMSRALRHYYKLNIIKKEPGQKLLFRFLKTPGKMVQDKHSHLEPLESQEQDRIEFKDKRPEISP
Summary of the method: as §1

ELF5 = molecular target: T6, ELF5 (Homo sapiens, UniProt Q9UKW6-2 1-255)
T6 sequence: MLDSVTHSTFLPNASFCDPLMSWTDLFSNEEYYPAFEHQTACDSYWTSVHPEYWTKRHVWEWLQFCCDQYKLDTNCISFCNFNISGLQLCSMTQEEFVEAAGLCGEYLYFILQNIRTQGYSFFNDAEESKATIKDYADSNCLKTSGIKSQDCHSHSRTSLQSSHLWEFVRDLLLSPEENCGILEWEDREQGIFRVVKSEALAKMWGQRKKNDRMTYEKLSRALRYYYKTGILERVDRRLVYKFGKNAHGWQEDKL
Summary of the method: as §1

ETV3 = molecular target: T7, ETV3 (Homo sapiens, UniProt P41162-2 1-143)
T7 sequence: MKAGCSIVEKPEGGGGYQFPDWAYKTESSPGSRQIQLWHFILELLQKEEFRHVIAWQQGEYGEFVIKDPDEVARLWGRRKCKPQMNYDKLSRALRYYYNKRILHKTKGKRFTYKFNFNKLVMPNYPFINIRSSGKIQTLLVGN
Summary of the method: as §1

ETV6 = ETV6 (Homo sapiens, UniProt P41212 1-452)
Summary of the method: as §1

Chain of ETV6 (P41212 whole entry): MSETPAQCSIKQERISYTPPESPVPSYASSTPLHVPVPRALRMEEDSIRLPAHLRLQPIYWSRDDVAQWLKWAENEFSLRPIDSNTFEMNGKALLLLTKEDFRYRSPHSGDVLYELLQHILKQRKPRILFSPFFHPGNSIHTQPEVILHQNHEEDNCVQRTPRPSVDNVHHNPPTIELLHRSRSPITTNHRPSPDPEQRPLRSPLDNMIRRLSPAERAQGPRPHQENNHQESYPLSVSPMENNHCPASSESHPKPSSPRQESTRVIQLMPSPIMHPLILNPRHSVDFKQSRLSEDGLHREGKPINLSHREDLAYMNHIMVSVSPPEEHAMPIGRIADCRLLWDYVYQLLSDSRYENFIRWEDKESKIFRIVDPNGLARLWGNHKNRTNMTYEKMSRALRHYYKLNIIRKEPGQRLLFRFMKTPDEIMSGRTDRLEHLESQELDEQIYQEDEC

Row | Sequence | binding signal (ERF) | binding signal (ETV3L) | binding signal (ETS2) | binding signal (SPDEF) | binding signal (ETV7) | binding signal (ELF5) | binding signal (ETV3) | binding signal (ETV6)
1 | AAGATT | 1.1 fold enrichment (6-mer frequency, TF over GST control) | 1.18 fold enrichment (6-mer frequency, TF over GST control) | 1.18 fold enrichment (6-mer frequency, TF over GST control) | 1.16 fold enrichment (6-mer frequency, TF over GST control) | 1.16 fold enrichment (6-mer frequency, TF over GST control) | 1.14 fold enrichment (6-mer frequency, TF over GST control) | 1.14 fold enrichment (6-mer frequency, TF over GST control) | 1.19 fold enrichment (6-mer frequency, TF over GST control)
2 | CCTTGG | 1.23 fold enrichment (6-mer frequency, TF over GST control) | 1.3 fold enrichment (6-mer frequency, TF over GST control) | 1.25 fold enrichment (6-mer frequency, TF over GST control) | 1.25 fold enrichment (6-mer frequency, TF over GST control) | 1.22 fold enrichment (6-mer frequency, TF over GST control) | 1.26 fold enrichment (6-mer frequency, TF over GST control) | 1.12 fold enrichment (6-mer frequency, TF over GST control) | 1.24 fold enrichment (6-mer frequency, TF over GST control)
3 | CTATTC | 1.33 fold enrichment (6-mer frequency, TF over GST control) | 1.4 fold enrichment (6-mer frequency, TF over GST control) | 1.32 fold enrichment (6-mer frequency, TF over GST control) | 1.41 fold enrichment (6-mer frequency, TF over GST control) | 1.34 fold enrichment (6-mer frequency, TF over GST control) | 1.29 fold enrichment (6-mer frequency, TF over GST control) | 1.33 fold enrichment (6-mer frequency, TF over GST control) | 1.4 fold enrichment (6-mer frequency, TF over GST control)
4 | AATGGC | 1.25 fold enrichment (6-mer frequency, TF over GST control) | 1.3 fold enrichment (6-mer frequency, TF over GST control) | 1.39 fold enrichment (6-mer frequency, TF over GST control) | 1.29 fold enrichment (6-mer frequency, TF over GST control) | 1.32 fold enrichment (6-mer frequency, TF over GST control) | 1.44 fold enrichment (6-mer frequency, TF over GST control) | 1.41 fold enrichment (6-mer frequency, TF over GST control) | 1.51 fold enrichment (6-mer frequency, TF over GST control)
5 | ATTTGA | 1.14 fold enrichment (6-mer frequency, TF over GST control) | 1.25 fold enrichment (6-mer frequency, TF over GST control) | 1.2 fold enrichment (6-mer frequency, TF over GST control) | 1.19 fold enrichment (6-mer frequency, TF over GST control) | 1.28 fold enrichment (6-mer frequency, TF over GST control) | 1.12 fold enrichment (6-mer frequency, TF over GST control) | 1.21 fold enrichment (6-mer frequency, TF over GST control) | 1.16 fold enrichment (6-mer frequency, TF over GST control)
6 | ACTTCC | 7.03 fold enrichment (6-mer frequency, TF over GST control) | 7.94 fold enrichment (6-mer frequency, TF over GST control) | 8.81 fold enrichment (6-mer frequency, TF over GST control) | 8.64 fold enrichment (6-mer frequency, TF over GST control) | 7.8 fold enrichment (6-mer frequency, TF over GST control) | 12.5 fold enrichment (6-mer frequency, TF over GST control) | 9.02 fold enrichment (6-mer frequency, TF over GST control) | 10.9 fold enrichment (6-mer frequency, TF over GST control)
7 | CAATCT | 1.21 fold enrichment (6-mer frequency, TF over GST control) | 1.14 fold enrichment (6-mer frequency, TF over GST control) | 1.18 fold enrichment (6-mer frequency, TF over GST control) | 1.03 fold enrichment (6-mer frequency, TF over GST control) | 1.25 fold enrichment (6-mer frequency, TF over GST control) | 1.16 fold enrichment (6-mer frequency, TF over GST control) | 1.19 fold enrichment (6-mer frequency, TF over GST control) | 1.19 fold enrichment (6-mer frequency, TF over GST control)
